Experimental data published in the supplement of paper PMC10849652.
About 7,900 targets were measured; listed, in parts, are those with a hit and a random draw of the rest. About 0.6% of all pairs of compound and target were hits.

Legend:
Assay in all cases: log2 fold change, soluble protein after heating vs DMSO (PISA); higher = thermal stabilisation; K562 cells, 10 uM, 30 min; active = over 0.2 and 3.5 SD of the protein, either way, in both replicates (recomputed)
erlotinib = compound: C#Cc1cccc(Nc2ncnc3cc(OCCOC)c(OCCOC)cc23)c1 [erlotinib]
How it was run: (§1)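 K562 cells at 2×10^6 cells/mL were treated with 10 μM compound for 30 min. Aliquots were heated for 3 min across 48°C-58°C, pooled, and extracted in PBS with 0.5% NP-40 at 4°C; soluble protein was the supernatant after 21,000xg for 90 min. Soluble protein was quantified by TMTpro 16plex LC-MS/MS with channel sums equalised, and reported as log2 fold change in thermal stability against DMSO controls, with values from duplicates.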

[1] = compound: C/C(=N\NC(=O)C1=CC(=CC=C1)S(=O)(=O)N2CCOCC2)/C3=C(C=CC(=C3)Cl)O
How it was run: as §1

[2] = compound: C1=CC(=C(C=C1Cl)C2=NC3=NC=CN=C3C(=N2)NC4=CC=NC=C4)F
How it was run: as §1

[3] = compound: C1=CC(=CC=C1C2=NC3=C(N2)C=C(C=C3)C(=O)N)OC4=CC=C(C=C4)Cl
How it was run: as §1

[4] = compound: C1=CC2=C(C=CC(=C2)/C=C\3/C(=O)NC(=NCC4=CC=CS4)S3)N=C1
How it was run: as §1

[5] = compound: C1=CC2=NC=CN=C2C=C1/C=C/3\C(=O)NC(=O)S3
How it was run: as §1

[6] = compound: C1=CC=C(C=C1)C2=NC(=C(N2)C3=CC=NC=C3)C4=CC(=C(C=C4)Cl)O
How it was run: as §1

[7] = compound: C1=CC=C2C(=C1)C3=NNC4=CC=CC(=C43)C2=O
How it was run: as §1

[8] = compound: C1CCN(C1)C(=O)NC2=CC=CC(=C2)NC3=NC=C(C(=N3)NCCC4=CN=CN4)Br
How it was run: as §1

[9] = compound: C1CN(CCC1(CC2=CC=C(C=C2)Cl)N)C3=NC=NC4=C3C=CN4
How it was run: as §1

IRAK-1-4 Inhibitor I = compound: C1COCCN1CCN2C3=CC=CC=C3N=C2NC(=O)C4=CC(=CC=C4)[N+](=O)[O-] [IRAK-1-4 Inhibitor I]
How it was run: as §1

ibrutinib = compound: C=CC(=O)N1CCC[C@@H](n2nc(-c3ccc(Oc4ccccc4)cc3)c3c(N)ncnc32)C1 [ibrutinib]
How it was run: as §1

[10] = compound: CC(=O)c1cnc2ccc(-c3cc(Cl)c(O)c(Cl)c3)nc2c1N[C@H]1CC[C@H](CN(C)C)CC1
How it was run: as §1

ralimetinib = compound: CC(C)(C)Cn1c(N)nc2ccc(-c3[nH]c(C(C)(C)C)nc3-c3ccc(F)cc3)nc21 [ralimetinib]
How it was run: as §1

[11] = compound: CC(C)(O)CC(=O)NCCn1ccc2ncnc(Nc3ccc(Oc4cccc(C(F)(F)F)c4)c(Cl)c3)c21
How it was run: as §1

[12] = compound: CC(C)C1=C2N=C(C=C(N2N=C1)NCC3=CC=CC=C3)NCCCCCCN
How it was run: as §1

[13] = compound: CC(C)C[C@@H](C=O)NC(=O)[C@H](CC(C)C)NC(=O)[C@H](CC(C)C)NC(=O)OCc1ccccc1
How it was run: as §1

pinometostat = compound: CC(C)N(C[C@H]1O[C@@H](n2cnc3c(N)ncnc32)[C@H](O)[C@@H]1O)[C@H]1C[C@@H](CCc2nc3cc(C(C)(C)C)ccc3[nH]2)C1 [pinometostat]
How it was run: as §1

[14] = compound: CC1=C(C(CC(=O)N1)C2=CC=C(C=C2)C(F)(F)F)C(=O)NC3=C(C=C4C(=C3)C=NN4)F
How it was run: as §1

[15] = compound: CC1=C(C2=C(C=C1)C(=O)C3=CC=CC=C3N2CCCN)C
How it was run: as §1

Measured: log2 fold change

COX5B (UniProt P10606)
Chain of UniProt P10606 (P10606 whole entry, looked up): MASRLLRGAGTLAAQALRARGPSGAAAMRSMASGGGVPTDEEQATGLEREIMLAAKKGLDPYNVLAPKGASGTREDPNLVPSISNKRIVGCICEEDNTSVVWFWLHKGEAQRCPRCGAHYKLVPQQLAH
active: [12] 0.428
inactive: erlotinib -0.068 | [1] 0.062 | [2] 0.16 | [3] -0.041 | [4] 0.032 | [5] 0.03 | [6] 0.114 | [7] -0.023 | [8] -0.067 | [9] -0.003 | IRAK-1-4 Inhibitor I 0.008 | ibrutinib -0.012 | [10] -0.079 | ralimetinib 0 | [11] 0.106 | [13] -0.082 | pinometostat -0.071 | [14] 0.003 | [15] 0.204

CHCHD1 (UniProt Q96BP2)
inactive: erlotinib -0.034 | [1] -0.007 | [2] -0.048 | [3] 0.027 | [4] -0.135 | [5] -0.003 | [6] -0.057 | [7] 0.039 | [8] 0.022 | [9] -0.091 | IRAK-1-4 Inhibitor I -0.071 | ibrutinib 0.119 | [10] -0.009 | ralimetinib -0.117 | [11] 0.026 | [12] -0.027 | [13] 0.037 | pinometostat -0.021 | [14] 0.08 | [15] -0.19

CSNK2B (UniProt P67870)
inactive: erlotinib -0.021 | [1] -0.024 | [2] -0.017 | [3] -0.007 | [4] 0.123 | [6] 0.031 | [7] 0.084 | [8] -0.031 | [9] -0.023 | IRAK-1-4 Inhibitor I -0.003 | ibrutinib -0.014 | ralimetinib -0.006 | [11] -0.021 | [12] -0.087 | [13] -0.003 | pinometostat 0.044 | [14] 0.022 | [15] 0.096
active: [5] 0.324 | [10] 0.266

CBX5 (UniProt P45973)
Chain of UniProt P45973 (P45973 whole entry, looked up): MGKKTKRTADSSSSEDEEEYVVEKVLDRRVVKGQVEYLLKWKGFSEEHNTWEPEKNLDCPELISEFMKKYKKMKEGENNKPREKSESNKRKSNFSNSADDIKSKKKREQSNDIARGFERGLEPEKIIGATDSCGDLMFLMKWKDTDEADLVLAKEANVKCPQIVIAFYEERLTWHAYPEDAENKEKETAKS
active: [15] -0.545
inactive: erlotinib -0.018 | [1] 0.08 | [2] 0 | [3] 0.043 | [4] 0.111 | [5] 0.025 | [6] 0.003 | [7] -0.028 | [8] -0.002 | [9] -0.015 | IRAK-1-4 Inhibitor I -0.076 | ibrutinib 0.002 | [10] -0.102 | ralimetinib -0.002 | [11] 0.056 | [12] -0.067 | [13] -0.001 | pinometostat -0.058 | [14] -0.024

CCDC59 (UniProt Q9P031)
inactive: erlotinib -0.118 | [1] -0.127 | [2] -0.192 | [3] 0.071 | [4] -0.136 | [5] -0.014 | [6] -0.091 | [7] 0.069 | [8] 0.054 | [9] -0.027 | IRAK-1-4 Inhibitor I -0.083 | ibrutinib -0.051 | [10] 0.224 | ralimetinib 0.28 | [11] -0.073 | [12] 0.093 | [13] 0.197 | pinometostat 0.233 | [14] 0.036 | [15] -0.468

COX15 (UniProt Q7KZN9)
Chain of UniProt Q7KZN9 (Q7KZN9 whole entry, looked up): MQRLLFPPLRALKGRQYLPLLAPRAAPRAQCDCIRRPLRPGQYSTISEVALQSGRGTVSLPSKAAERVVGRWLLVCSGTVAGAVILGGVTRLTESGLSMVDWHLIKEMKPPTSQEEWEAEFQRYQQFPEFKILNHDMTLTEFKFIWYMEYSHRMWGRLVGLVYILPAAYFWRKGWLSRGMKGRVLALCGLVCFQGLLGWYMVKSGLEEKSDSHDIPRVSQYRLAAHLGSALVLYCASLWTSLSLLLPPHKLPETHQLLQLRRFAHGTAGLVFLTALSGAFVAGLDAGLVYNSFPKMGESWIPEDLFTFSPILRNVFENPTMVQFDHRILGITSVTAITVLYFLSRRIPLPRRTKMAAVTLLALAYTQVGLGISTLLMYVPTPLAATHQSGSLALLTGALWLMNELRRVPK
inactive: erlotinib -0.01 | [1] -0.008 | [2] 0.067 | [3] -0.008 | [4] 0.03 | [5] 0.145 | [6] -0.009 | [7] -0.019 | [8] 0.01 | [9] 0.057 | IRAK-1-4 Inhibitor I 0.022 | ibrutinib -0.04 | [10] 0.027 | ralimetinib -0.03 | [11] -0.036 | [12] -0.04 | [13] 0.001 | pinometostat -0.022 | [14] -0.004 | [15] 0.008

CPSF6 isoform 2 (UniProt Q16630)
inactive: erlotinib 0.023 | [1] 0.079 | [2] -0.072 | [3] 0.122 | [4] -0.04 | [5] -0.026 | [6] -0.002 | [7] -0.016 | [8] -0.021 | [9] -0.135 | IRAK-1-4 Inhibitor I -0.047 | ibrutinib 0 | ralimetinib -0.017 | [11] 0.02 | [12] -0.029 | [13] -0.053 | pinometostat 0.004 | [14] -0.042 | [15] 0.195
active: [10] -0.599

CA8 (UniProt P35219)
Chain of UniProt P35219 (P35219 whole entry, looked up): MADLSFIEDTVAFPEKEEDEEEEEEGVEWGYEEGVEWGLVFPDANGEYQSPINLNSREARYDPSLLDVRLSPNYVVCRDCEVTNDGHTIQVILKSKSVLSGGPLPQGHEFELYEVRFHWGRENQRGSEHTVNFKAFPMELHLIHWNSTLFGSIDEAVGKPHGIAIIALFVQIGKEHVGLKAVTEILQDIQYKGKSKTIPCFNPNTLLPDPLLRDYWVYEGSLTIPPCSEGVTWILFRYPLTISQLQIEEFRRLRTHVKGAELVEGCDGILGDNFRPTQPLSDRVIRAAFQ
inactive: erlotinib -0.045 | [1] 0.051 | [2] 0.092 | [3] -0.017 | [4] 0.054 | [5] 0.019 | [6] 0.118 | [7] -0.02 | [8] -0.054 | [9] 0.011 | IRAK-1-4 Inhibitor I 0.027 | ibrutinib 0.004 | [10] -0.091 | ralimetinib 0.033 | [11] -0.036 | [12] -0.056 | [13] 0.011 | pinometostat -0.008 | [14] -0.021 | [15] -0.046

COX6B1 (UniProt P14854)
Chain of UniProt P14854 (P14854 whole entry, looked up): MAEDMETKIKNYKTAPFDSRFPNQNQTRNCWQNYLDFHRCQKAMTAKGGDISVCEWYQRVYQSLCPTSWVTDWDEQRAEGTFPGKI
inactive: erlotinib 0.027 | [1] 0.011 | [2] 0.247 | [3] -0.045 | [4] 0.118 | [5] 0.048 | [6] 0 | [7] -0.037 | [8] -0.003 | [9] -0.019 | IRAK-1-4 Inhibitor I -0.046 | ibrutinib -0.038 | [10] -0.013 | ralimetinib -0.144 | [11] -0.103 | [12] 0.038 | [13] -0.01 | pinometostat 0.017 | [14] 0.045 | [15] 0.103

CAMK2G isoform 6 (UniProt Q13555)
Chain of UniProt Q13555 (Q13555 whole entry, looked up): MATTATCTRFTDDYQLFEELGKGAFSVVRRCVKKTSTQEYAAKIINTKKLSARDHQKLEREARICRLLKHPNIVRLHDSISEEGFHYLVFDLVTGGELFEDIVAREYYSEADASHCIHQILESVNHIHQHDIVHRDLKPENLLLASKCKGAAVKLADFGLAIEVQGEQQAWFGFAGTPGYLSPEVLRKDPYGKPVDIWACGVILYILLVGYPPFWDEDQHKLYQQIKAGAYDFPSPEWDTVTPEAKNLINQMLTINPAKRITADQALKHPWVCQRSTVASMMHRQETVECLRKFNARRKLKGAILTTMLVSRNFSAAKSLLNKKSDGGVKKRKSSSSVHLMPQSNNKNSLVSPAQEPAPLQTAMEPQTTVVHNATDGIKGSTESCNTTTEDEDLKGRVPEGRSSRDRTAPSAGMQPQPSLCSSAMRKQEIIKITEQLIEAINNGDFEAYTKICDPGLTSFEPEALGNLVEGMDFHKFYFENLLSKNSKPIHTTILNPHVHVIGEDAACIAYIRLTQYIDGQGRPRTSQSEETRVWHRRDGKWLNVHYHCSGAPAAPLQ
inactive: erlotinib -0.003 | [1] -0.096 | [2] -0.047 | [3] -0.098 | [4] 0.054 | [5] 0.009 | [6] 0.055 | [7] 0.08 | [8] -0.02 | [9] 0.015 | IRAK-1-4 Inhibitor I -0.008 | ibrutinib 0.004 | [10] 0.181 | ralimetinib 0.118 | [11] 0.039 | [12] -0.016 | [13] 0.038 | pinometostat 0.067 | [14] -0.075 | [15] 0.063

CRTC2 (UniProt Q53ET0)
Chain of UniProt Q53ET0 (Q53ET0 whole entry, looked up): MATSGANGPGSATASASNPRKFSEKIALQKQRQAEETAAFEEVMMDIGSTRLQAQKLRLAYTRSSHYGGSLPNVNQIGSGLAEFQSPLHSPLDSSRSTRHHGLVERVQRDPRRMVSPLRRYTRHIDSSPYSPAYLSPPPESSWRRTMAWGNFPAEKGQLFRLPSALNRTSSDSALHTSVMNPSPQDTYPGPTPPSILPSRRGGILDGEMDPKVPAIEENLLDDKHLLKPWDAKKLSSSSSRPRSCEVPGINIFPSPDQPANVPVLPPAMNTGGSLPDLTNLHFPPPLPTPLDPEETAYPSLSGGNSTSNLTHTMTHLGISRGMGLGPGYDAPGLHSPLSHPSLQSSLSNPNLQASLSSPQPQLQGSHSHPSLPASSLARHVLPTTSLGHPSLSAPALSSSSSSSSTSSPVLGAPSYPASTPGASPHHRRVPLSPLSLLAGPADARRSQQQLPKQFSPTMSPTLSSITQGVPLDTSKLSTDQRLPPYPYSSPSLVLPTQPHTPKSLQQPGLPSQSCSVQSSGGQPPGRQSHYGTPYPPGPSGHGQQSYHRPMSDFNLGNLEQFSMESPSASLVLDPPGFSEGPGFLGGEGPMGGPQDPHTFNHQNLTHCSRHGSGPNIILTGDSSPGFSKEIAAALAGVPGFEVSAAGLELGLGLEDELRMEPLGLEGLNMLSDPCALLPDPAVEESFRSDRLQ
inactive: erlotinib 0.194 | [1] 0.151 | [2] 0.039 | [3] 0.035 | [4] 0.093 | [5] 0.073 | [6] -0.129 | [7] -0.14 | [8] -0.233 | [9] 0.08 | IRAK-1-4 Inhibitor I -0.024 | ibrutinib -0.048 | [10] -0.151 | ralimetinib 0 | [11] -0.053 | [12] -0.058 | [13] -0.032 | pinometostat 0.01 | [14] 0.113 | [15] 0.101

CD151 (UniProt P48509)
Chain of UniProt P48509 (P48509 whole entry, looked up): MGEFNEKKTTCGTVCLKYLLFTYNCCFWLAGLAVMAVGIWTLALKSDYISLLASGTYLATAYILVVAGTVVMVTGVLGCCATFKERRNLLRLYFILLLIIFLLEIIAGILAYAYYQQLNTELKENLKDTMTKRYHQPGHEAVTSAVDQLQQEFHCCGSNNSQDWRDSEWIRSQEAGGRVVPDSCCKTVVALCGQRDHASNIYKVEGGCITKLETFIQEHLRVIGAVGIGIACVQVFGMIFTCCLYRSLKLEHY
inactive: erlotinib -0.035 | [1] 0.029 | [2] 0.045 | [3] 0.103 | [4] -0.021 | [5] 0.069 | [6] 0.021 | [7] -0.125 | [8] -0.021 | [9] 0.113 | IRAK-1-4 Inhibitor I -0.077 | ibrutinib 0.012 | [10] 0.025 | ralimetinib 0.013 | [11] -0.021 | [12] -0.017 | [13] 0.027 | pinometostat -0.054 | [14] 0.082 | [15] 0.083

CPQ (UniProt Q9Y646)
Chain of UniProt Q9Y646 (Q9Y646 whole entry, looked up): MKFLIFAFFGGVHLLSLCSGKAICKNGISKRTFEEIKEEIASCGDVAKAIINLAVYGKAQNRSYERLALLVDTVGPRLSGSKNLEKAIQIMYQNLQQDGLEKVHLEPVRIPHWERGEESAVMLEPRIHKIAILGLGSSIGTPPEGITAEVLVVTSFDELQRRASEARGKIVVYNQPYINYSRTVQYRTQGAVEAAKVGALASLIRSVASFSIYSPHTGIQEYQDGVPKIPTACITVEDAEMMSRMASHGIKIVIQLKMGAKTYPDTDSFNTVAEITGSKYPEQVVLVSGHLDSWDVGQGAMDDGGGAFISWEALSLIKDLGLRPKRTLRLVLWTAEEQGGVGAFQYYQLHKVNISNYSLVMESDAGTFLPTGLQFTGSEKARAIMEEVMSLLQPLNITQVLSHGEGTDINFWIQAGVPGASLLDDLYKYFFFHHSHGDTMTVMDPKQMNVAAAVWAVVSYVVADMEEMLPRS
inactive: erlotinib 0.013 | [1] 0.002 | [2] 0.051 | [3] 0 | [4] 0.05 | [5] 0.004 | [6] 0.07 | [7] 0 | [8] -0.027 | [9] 0.125 | IRAK-1-4 Inhibitor I 0.095 | ibrutinib 0.01 | [10] -0.034 | ralimetinib -0.011 | [11] 0.003 | [12] 0.049 | [13] -0.032 | pinometostat 0.007 | [14] 0.023 | [15] 0.006

CS (UniProt O75390)
Chain of UniProt O75390 (O75390 whole entry, looked up): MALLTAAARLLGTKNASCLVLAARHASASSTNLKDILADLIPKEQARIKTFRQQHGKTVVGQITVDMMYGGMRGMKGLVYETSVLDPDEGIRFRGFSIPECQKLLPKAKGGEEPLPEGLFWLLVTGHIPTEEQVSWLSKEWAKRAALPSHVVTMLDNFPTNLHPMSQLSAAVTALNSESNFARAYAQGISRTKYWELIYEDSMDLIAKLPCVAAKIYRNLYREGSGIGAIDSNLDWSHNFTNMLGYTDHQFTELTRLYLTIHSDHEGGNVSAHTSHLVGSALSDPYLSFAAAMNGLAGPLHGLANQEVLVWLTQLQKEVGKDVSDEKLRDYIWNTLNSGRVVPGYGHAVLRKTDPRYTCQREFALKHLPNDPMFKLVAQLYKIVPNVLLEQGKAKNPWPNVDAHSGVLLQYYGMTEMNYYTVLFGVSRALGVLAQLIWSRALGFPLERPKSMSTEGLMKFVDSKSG
inactive: erlotinib 0.028 | [1] 0.035 | [2] 0.033 | [3] 0.002 | [4] 0.051 | [5] -0.009 | [6] 0.072 | [7] -0.064 | [8] -0.015 | [9] 0.035 | IRAK-1-4 Inhibitor I 0.02 | ibrutinib -0.004 | [10] 0.002 | ralimetinib -0.04 | [11] -0.178 | [12] -0.148 | [13] -0.069 | pinometostat -0.05 | [14] 0.02 | [15] 0.008

CHAMP1 (UniProt Q96JM3)
Chain of UniProt Q96JM3 (Q96JM3 whole entry, looked up): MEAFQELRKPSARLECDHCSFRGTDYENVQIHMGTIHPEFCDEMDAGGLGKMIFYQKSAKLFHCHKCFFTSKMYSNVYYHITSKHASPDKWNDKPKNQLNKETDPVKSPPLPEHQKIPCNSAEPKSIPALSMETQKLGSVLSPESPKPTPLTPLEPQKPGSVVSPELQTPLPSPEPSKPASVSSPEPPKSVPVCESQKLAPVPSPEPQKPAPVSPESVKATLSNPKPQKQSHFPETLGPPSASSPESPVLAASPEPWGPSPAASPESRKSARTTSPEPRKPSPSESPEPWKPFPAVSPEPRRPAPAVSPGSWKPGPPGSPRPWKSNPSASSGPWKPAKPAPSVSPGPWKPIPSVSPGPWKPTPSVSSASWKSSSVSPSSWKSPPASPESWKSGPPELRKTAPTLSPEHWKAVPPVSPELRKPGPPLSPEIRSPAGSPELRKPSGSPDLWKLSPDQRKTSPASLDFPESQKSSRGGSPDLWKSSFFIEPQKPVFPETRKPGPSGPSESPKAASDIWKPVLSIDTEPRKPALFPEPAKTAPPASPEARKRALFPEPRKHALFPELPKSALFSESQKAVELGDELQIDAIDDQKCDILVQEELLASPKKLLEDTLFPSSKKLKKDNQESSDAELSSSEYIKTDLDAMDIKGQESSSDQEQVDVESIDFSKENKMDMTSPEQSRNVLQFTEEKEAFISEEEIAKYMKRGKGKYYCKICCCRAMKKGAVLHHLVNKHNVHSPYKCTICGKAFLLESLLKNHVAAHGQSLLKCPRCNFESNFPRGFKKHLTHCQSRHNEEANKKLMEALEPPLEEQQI
active: [15] -0.23
inactive: erlotinib 0.083 | [1] 0.004 | [2] 0.075 | [3] 0.03 | [4] 0.023 | [5] 0.014 | [6] -0.01 | [7] -0.06 | [8] 0.004 | [9] 0.064 | IRAK-1-4 Inhibitor I 0.047 | ibrutinib 0.066 | [10] -0.207 | ralimetinib 0.033 | [11] -0.036 | [12] -0.047 | [13] -0.015 | pinometostat 0.034 | [14] 0.004

CNOT4 isoform 6 (UniProt O95628)
Chain of UniProt O95628 (O95628 whole entry, looked up): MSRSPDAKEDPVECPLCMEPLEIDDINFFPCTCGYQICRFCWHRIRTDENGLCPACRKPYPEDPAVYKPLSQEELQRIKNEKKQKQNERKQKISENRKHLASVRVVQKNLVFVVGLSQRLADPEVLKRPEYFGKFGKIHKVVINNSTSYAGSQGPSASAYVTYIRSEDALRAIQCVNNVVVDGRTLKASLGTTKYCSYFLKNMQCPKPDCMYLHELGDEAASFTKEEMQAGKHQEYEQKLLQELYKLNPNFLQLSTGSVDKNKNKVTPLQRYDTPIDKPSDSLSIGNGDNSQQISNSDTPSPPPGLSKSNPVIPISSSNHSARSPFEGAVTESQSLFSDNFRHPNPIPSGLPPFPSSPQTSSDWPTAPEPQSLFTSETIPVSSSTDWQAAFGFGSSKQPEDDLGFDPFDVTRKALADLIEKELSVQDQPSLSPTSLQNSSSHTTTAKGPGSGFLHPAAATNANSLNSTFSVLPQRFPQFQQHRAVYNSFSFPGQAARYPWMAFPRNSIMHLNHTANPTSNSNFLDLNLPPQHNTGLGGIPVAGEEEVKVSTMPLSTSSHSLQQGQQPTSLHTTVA
inactive: erlotinib 0.004 | [1] 0.06 | [2] 0.026 | [3] 0.014 | [4] 0.03 | [5] 0.003 | [6] -0.007 | [7] -0.043 | [8] -0.011 | [9] 0.044 | IRAK-1-4 Inhibitor I 0.044 | ibrutinib 0.016 | [10] -0.062 | ralimetinib -0.048 | [11] 0.002 | [12] 0.038 | [13] -0.019 | pinometostat -0.025 | [14] 0.018 | [15] 0.051
